Test results: PubChem BioAssay (NCI)
About 83,000 compounds went through this panel and 20% of them were active in at least one assay; those are over-represented in the sample as a whole.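 Assay: single dose, 48 h. Readout: percent growth (0 = no net growth; negative = cell death). Active: <10.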 Unmarked numbers belong to inactive results. The source made the active and inactive calls.

Experiments:
Assay in all cases: NCI-60 one-dose screen, 48 h (100 = growth as untreated, 0 = no growth, -100 = all killed)
NCI-H23 lung = details: 10 µM unless noted
NCI-H322M lung = details: 10 µM unless noted
HOP-62 NSCLC = details: 10 µM unless noted
NCI-H522 lung = details: 10 µM
A549/ATCC NSCLC = details: 10 µM unless noted
786-0 renal = details: 10 µM unless noted
COLO 205 colon = details: 10 µM unless noted
DU-145 prostate = details: 10 µM unless noted
K-562 leukemia = details: 10 µM unless noted
MALME-3M melanoma = details: 10 µM unless noted
MDA-MB-231 breast = details: 10 µM unless noted
RXF 393 renal = details: 10 µM unless noted
SF-268 CNS = details: 10 µM unless noted
SF-539 CNS = details: 10 µM unless noted
UACC-257 melanoma = details: 10 µM unless noted
M14 melanoma = details: 10 µM unless noted
NCI-H460 lung = details: 10 µM unless noted
SF-295 CNS = details: 10 µM unless noted
HOP-92 NSCLC = details: 10 µM unless noted
NCI-H226 lung = details: 10 µM

| Compound | growth (NCI-H23 lung) | growth (NCI-H322M lung) | growth (HOP-62 NSCLC) | growth (NCI-H522 lung) | growth (A549/ATCC NSCLC) | growth (786-0 renal) | growth (COLO 205 colon) | growth (DU-145 prostate) | growth (K-562 leukemia) | growth (MALME-3M melanoma) | growth (MDA-MB-231 breast) | growth (RXF 393 renal) | growth (SF-268 CNS) | growth (SF-539 CNS) | growth (UACC-257 melanoma) | growth (M14 melanoma) | growth (NCI-H460 lung) | growth (SF-295 CNS) | growth (HOP-92 NSCLC) | growth (NCI-H226 lung) |
| --- | --- | --- | --- | --- | --- | --- | --- | --- | --- | --- | --- | --- | --- | --- | --- | --- | --- | --- | --- | --- |
| COc1cccc(Nc2nc(NCCO)c3ccccc3n2)c1 | 85.8% | 86.4% | 93.1% | 70.8% | 68.3% | 86% | 108% | 97% | 42.7% | 75.7% | 65.3% | 70.7% | 72.5% | 81.5% | 95.8% | 77.7% |  |  |  |  |
| CC1=CN2C(=NC3=C(CCCC/C3=C\c3ccccc3)C2c2ccccc2)S1 (configuration not stated) | 101% | 101% | 103% |  | 108% | 105% | 122% | 108% | 98.2% | 89% | 103% |  | 96.9% | 92.3% |  | 107% | 107% | 79.1% |  |  |
| Cc1ccc(S(=O)(=O)N2C/C(=C\c3cc(F)cc(F)c3)C(=O)/C(=C/c3cc(F)cc(F)c3)C2)cc1 | -21.6% (active) | 27% | -60% (active) |  | 27.6% | -85.6% (active) | 1.42% (active) | -61.3% (active) | 2.14% (active) | -62.9% (active) | -29.7% (active) |  | -40.6% (active) | -39.6% (active) |  | -50.1% (active) | 5.73% (active) |  |  |  |
| Clc1nc(-c2ccccn2)nc2sc3c(c12)CCCCCC3 | 82.4% | 84.5% | 86.6% |  | 99.8% | 98.4% | 115% | 22.6% | 79.8% | 94.2% | 117% |  | 94.6% | 97.3% |  | 86.8% | 90.9% |  |  |  |
| Nc1nc(-c2ccnc(Cl)c2)nn1-c1nc2ccccc2s1 | 101% | 100% |  |  | 103% | 109% | 116% | 115% | 112% | 97.3% | 89.5% | 108% | 100% | 98.5% | 113% | 101% | 107% | 101% | 103% |  |
| CCOC(=O)c1cn2c3c(cc(F)cc3c1=O)C(CC)c1ccccc1C2 (configuration not stated) | 103% | 87.1% |  | 78.7% | 87.2% | 93.2% | 105% | 104% | 78.1% | 90.8% | 104% | 118% | 96.8% | 97.5% | 96.3% | 114% | 101% | 91.5% | 95.6% |  |
| FC(F)(F)Oc1ccc2c(c1)C[C@H]1C[C@@H](c3ccoc3)N2O1 | 96.5% | 117% |  | 99.6% | 92.1% | 105% | 110% | 110% | 91.8% | 109% | 93.9% | 134% | 126% | 93.9% | 87.4% | 117% | 114% | 91.2% | 82.8% |  |
| CCOC(=O)n1cc(C2=C(c3cn(C)c4ccccc34)COC2=O)c2ccccc21 | 30% | 47.4% |  |  | 22.6% | 27.5% | -31.2% (active) | -14.3% (active) | 5.86% (active) | 37.2% | 25.5% | 19.6% | 26% | -16.3% (active) | 55.1% | 20.1% | 3.7% (active) | 1.58% (active) | 37.9% |  |
| CC(=O)OC[C@H](O)[C@@]1(O)CC[C@H]2[C@@H]3CCC4=CC(=O)CC[C@]4(C)[C@H]3[C@@H](O)C[C@@]21C | 103% | 112% |  | 99.6% | 83.1% | 104% |  | 93.7% | 89.5% | 95.8% |  | 134% | 97.1% | 100% | 110% | 104% | 97.3% | 111% | 81.7% |  |
| COc1cc(/C=C/C(=O)CC(=O)/C=C/c2cc(Br)c(OC)c(OC)c2)cc(Br)c1OC | 100% | 97.6% |  | 92.8% | 96.1% | 94.3% |  | 108% | 73.3% | 96.6% | 101% | 114% | 104% | 102% | 93.1% | 96.9% | 109% | 102% | 93.7% |  |
| COc1ccc(CSc2nc3cc(OC)c(OC)cc3c(=O)n2-c2ccc(Cl)cc2)cc1 | 102% | 105% | 104% |  | 103% | 103% | 104% | 109% | 93% | 107% | 99.9% |  | 101% | 95.9% |  | 106% | 103% |  |  |  |
| CS(=O)(=O)Nc1cccc(C(=O)NCc2ccc(N3CCOCC3)cc2)c1 | 104% | 112% | 107% |  |  | 101% | 112% | 103% | 92.4% | 111% | 121% |  | 97.9% | 103% |  | 99.2% | 109% |  |  |  |
| C=C1CC[C@@H]2[C@@](C)(CCC[C@]2(C)C(=O)O)[C@@H]1CC[C@H](CO)CCO | 102% | 101% |  | 85.6% | 102% | 99.3% |  | 112% | 106% | 93.8% | 105% | 118% | 99.8% | 105% | 109% | 102% | 113% | 103% | 90% |  |
| c1ccc(-c2nc(N3CCOCC3)c3c4c(sc3n2)CCCCCC4)nc1 | 62.1% | 73% | 70.3% |  | 28.9% | 87.1% | 68.5% | 76.1% | 32% | 58.4% | 63.4% |  | 74.1% | 77% |  | 59.2% | 33.6% | 6.04% (active) |  |  |
| COC(=O)c1c2c(c(C)[n+]([O-])c1C)C(=O)C=C(NCc1cccc(OC)c1)C2=O | -69.2% (active) | -19.6% (active) |  | -54.7% (active) | -52.1% (active) | -3.41% (active) |  | -99.1% (active) | -23.6% (active) | -98.9% (active) | -17.4% (active) | -46.7% (active) | -16.1% (active) | -92.3% (active) | -87.1% (active) | -83.4% (active) | -41.6% (active) | -97.5% (active) | -43.6% (active) |  |
| CN1CCN(C)c2cncc(Br)c2C1=O | 101% |  | 110% | 93.5% | 104% |  | 108% | 114% | 102% | 99.3% | 106% | 105% | 102% | 109% | 90.3% |  | 105% | -85% (active) | 91.8% |  |
| Cc1cc(O)cc2c1[C@H]1CC[C@]3(C)[C@@H](O)CC[C@H]3[C@@H]1C=C2 | 90.5% |  | 74.5% | 43.2% |  | 99.5% | 108% | 113% |  |  | 80.9% |  | 92.2% | 98.4% | 85.2% | 77.5% | 104% |  | 105% |  |
| CC(=O)Nc1ccc(Sc2ccc([N+](=O)[O-])o2)cc1 | 39.9% | 98.3% |  |  | 65.1% | 50.7% | -67.3% (active) | 34.7% | 17.6% | -16.5% (active) | 58.6% | -57.1% (active) | 54.5% | 15.3% | -43.4% (active) | 12.3% | 46.9% |  | 40.2% |  |
| COc1ccc(C2CC(c3cc(OC)c(OC)c(OC)c3)=NN2c2ccc(S(N)(=O)=O)cc2)cc1 (configuration not stated) |  | 67.6% | 67.3% | 66.9% | 44.5% | 66.6% | 75.6% | 85.7% | 33.1% | 101% | 51.3% | 79.3% | 72.9% | 77.8% | 73.7% | 64.6% | 58.8% | 55.2% | 27.8% | 61.9% |
